Consider 12 compounds from PubChem BioAssay AID720697 (Broad Institute, 2013).

Potency and affinity values are given separately. Inconclusive results are not listed. Where a call stands in place of a potency, no number is given. Active and inactive are the calls of the source.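 How the source made its calls: active means signal loss with fitted half-maximal concentration at or below twice the top valid tested dose in every test run; inconclusive means runs disagree, flat 30 to 70% signal loss, or poor fit; inactive means all runs flat, opposite direction, or potency beyond limit.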

The experiment can be described thus: general mammalian cell viability loss – inhibitor set, cherry-pick, set 2, cytotoxicity control for miR-122 modulator project, dose response (AID 720697). To be noted: HEK293T viability, CellTiter-Glo luminescence, 48 h; series mostly up to 26 µM. (ATP-based viability assays read luminescence as a measure of living cells.)
Regarding `O=c1c2cc(N3CCOCC3)ccc2[nH]c(=S)n1CCCN1CCCC1`, the compound was classed as inactive.
For the compound `CC(C)C(=O)Nc1ccc2c(c1)C(=O)N(C)[C@H]1CC[C@@H](CC(=O)NCCCN(C)C)O[C@H]1CO2`, the result was inactive.
Under `Fc1ccc(CN2CCN(c3ncnc4scc(-c5ccc(F)cc5)c34)CC2)cc1` stands “inactive”; under `COc1ccc(S(=O)(=O)Nc2ccc3c(c2)CC(=O)N([C@@H](C)CO)C[C@@H](C)[C@H](CN(C)Cc2ccc(C(F)(F)F)cc2)O3)cc1`, “inactive”; under `CN1C(=O)c2cc(NC(=O)c3cccc(F)c3)ccc2OC[C@@H]2O[C@@H](CC(=O)Nc3ccccc3)CC[C@@H]21`, “inactive”.
For `COC(=O)C[C@H]1CC[C@H]2[C@@H](COc3ccc(NC(=O)Nc4c(C)noc4C)cc3C(=O)N2C)O1`, the compound was classed as inactive.
In the case of `CN1C(=O)c2cc(NC(=O)c3ccc4c(c3)OCO4)ccc2OC[C@H]2O[C@@H](CC(=O)O)CC[C@@H]21` it was “inactive”.
Under `Cc1cc(C(=O)Nc2ccc3c(c2)C(=O)N(C)[C@@H]2CC[C@@H](CC(=O)N[C@H](C)c4ccccc4)O[C@H]2CO3)no1` stands “inactive”; under `CCNC(=O)C[C@@H]1CC[C@H]2[C@@H](COc3ccc(NC(=O)Nc4ccc(F)cc4)cc3C(=O)N2C)O1`, “inactive”; under `Cc1ccc(S(=O)(=O)Nc2ccc3c(c2)C(=O)N(C)[C@@H]2CC[C@@H](CC(=O)NCCc4ccncc4)O[C@@H]2CO3)cc1`, “inactive”.
As to `Cc1nc(C)c(C(=O)Nc2ccc(Oc3ccccc3)cc2)o1`, the outcome was inactive.
In the case of `CC(=O)N(C[C@H]1N[C@H](CO)[C@@H]1c1ccc(-c2ccccc2)cc1)C(C)C` it was “inactive”.
